Common to all, as to parameters: scale not given: direction of the effect not stated beside the values
The target in assay [1] is Protein translocase subunit SecA (Escherichia coli (strain K12)) (UniProt P10408). Put plainly: Assay to Identify E. coli SecA ATPase Inhibitors. In kind it is functional. The note with it: 30 µM.
The target in assay [2] is T1, Ubiquitin-activating enzyme e1, putative (Leishmania donovani (strain BPK282A1)) (UniProt E9BSI1).
T1 sequence (whole entry): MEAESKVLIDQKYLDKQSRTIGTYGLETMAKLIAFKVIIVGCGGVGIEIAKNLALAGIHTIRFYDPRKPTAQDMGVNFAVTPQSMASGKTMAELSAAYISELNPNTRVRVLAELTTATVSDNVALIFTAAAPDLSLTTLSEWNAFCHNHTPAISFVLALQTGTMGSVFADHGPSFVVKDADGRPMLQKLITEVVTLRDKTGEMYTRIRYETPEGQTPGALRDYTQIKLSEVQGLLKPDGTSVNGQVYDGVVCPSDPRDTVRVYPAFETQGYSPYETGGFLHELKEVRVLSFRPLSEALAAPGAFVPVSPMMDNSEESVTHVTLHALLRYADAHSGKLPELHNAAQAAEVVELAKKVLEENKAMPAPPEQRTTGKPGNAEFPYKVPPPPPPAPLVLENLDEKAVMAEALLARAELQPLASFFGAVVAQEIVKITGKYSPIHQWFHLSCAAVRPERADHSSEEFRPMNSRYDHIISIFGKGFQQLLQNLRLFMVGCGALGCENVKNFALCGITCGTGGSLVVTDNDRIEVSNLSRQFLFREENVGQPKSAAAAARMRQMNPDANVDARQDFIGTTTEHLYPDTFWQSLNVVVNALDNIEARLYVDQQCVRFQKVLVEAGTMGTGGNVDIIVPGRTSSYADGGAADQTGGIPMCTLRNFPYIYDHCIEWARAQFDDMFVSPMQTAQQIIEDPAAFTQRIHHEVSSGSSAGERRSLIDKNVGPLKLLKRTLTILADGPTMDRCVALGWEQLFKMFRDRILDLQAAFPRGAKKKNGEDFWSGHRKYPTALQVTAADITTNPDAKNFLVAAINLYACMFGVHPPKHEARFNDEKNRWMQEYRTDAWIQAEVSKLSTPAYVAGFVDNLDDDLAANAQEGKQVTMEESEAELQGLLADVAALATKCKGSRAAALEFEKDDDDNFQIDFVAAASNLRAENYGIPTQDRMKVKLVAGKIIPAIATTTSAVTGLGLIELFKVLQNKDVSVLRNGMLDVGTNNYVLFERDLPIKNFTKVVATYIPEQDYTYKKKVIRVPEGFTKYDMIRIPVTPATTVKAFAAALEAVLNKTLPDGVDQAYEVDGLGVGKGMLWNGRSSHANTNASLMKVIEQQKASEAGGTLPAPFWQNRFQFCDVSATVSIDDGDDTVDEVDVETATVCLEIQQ
The assay is described as follows: Leishmania donovani Ubiquitin Activating Enzyme (LdE1). In kind it is functional. The conditions noted are these: 30 µM.

The target of assay [3] is AMP-activated protein kinase, AMPK (Homo sapiens) (UniProt P54646+O43741+P54619+Q9UGJ0+Q9Y478+Q13131+Q9UGI9). Put plainly: AMP-dependent Kinase enzyme assay. An in vitro enzyme assay that detects ADP turnover that is directly proportional to AMPK activity. This uses naive AMPK that is activated during the assay with MK-8722. In kind it is functional. The note with it: 30 µM.

The target in assay [4] is Sialic acid-binding Ig-like lectin 9 (Homo sapiens) (UniProt Q9Y336). The assay is described as follows: Hs-Siglec9 ALPHAscreen SOP 20170721. The conditions noted are these: 10 µM.
Sequence of Sialic acid-binding Ig-like lectin 9 (Homo sapiens) (Q9Y336 whole entry): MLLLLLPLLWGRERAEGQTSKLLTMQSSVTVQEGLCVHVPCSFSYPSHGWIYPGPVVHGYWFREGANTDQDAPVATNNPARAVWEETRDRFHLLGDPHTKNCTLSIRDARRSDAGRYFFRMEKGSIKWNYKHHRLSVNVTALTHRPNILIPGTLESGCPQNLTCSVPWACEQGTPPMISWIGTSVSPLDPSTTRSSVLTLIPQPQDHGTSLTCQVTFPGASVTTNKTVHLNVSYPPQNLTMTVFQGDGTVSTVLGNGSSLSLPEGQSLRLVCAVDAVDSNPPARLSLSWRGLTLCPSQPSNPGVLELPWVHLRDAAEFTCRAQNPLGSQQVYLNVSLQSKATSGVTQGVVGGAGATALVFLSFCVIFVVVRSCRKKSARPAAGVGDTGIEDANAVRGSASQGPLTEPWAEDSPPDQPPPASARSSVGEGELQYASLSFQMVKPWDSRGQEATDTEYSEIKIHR
The next assay relates to Trypanosoma cruzi. Put plainly: Trypanosoma cruzi phosphomannomutase and mannose-1-phosphate guanylyltransferase assay. In kind it is functional. The conditions noted are these: 10 µM.
For assay [5], the target named is T2, Arginase-2, mitochondrial (Homo sapiens) (UniProt P78540).
T2 sequence (whole entry): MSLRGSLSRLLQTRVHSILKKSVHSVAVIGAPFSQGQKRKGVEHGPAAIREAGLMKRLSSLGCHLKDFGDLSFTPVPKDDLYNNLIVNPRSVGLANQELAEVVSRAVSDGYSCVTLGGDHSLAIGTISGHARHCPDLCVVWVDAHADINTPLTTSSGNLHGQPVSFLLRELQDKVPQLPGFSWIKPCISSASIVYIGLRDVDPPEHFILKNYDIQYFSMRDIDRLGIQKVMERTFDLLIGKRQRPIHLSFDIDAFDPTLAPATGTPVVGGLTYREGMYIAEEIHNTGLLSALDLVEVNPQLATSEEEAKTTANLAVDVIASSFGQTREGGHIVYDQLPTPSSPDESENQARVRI
Put plainly: in vitro enzyme assay to detect the production of urea directly proportional to the activity of Arginase II. Note: in the data most compounds retested in dose-response had high values. In kind it is functional. The note with it: 33.3 µM.

The target in assay [6] is T3, Proteasome subunit beta (Trypanosoma cruzi) (UniProt O96673).
T3 sequence (whole entry): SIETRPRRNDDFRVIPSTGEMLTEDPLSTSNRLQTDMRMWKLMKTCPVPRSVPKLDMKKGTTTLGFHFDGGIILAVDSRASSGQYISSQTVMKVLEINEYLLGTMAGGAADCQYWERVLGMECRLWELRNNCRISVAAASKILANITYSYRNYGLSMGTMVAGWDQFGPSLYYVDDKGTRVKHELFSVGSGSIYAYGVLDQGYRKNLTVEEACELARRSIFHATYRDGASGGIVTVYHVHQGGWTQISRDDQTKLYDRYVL
The assay is described as follows: Trypanosoma cruzi proteasome chymotrypsin-like activity (TcProtChymo) assay. Note: in the data most compounds retested in dose-response had high values. In kind it is functional. The note with it: 9.37 µM.

For a further assay, the species on record is Homo sapiens. The assay is described as follows: To identify inhibition of the IFN signalling (Jak-Stat) pathway via expression of an eGFP reporter gene under the control of an IFN-stimulated response element (ISRE) containing MxA promoter. The note with it: 30 µM. In kind it is functional. (In general: In a reporter assay the amount or activity of a reporter protein is the signal.)

Assay [7] concerns the target T4, Tyrosyl-tRNA synthetase, putative (Trypanosoma cruzi (strain CL Brener)) (UniProt Q4DSP6).
T4 sequence (whole entry): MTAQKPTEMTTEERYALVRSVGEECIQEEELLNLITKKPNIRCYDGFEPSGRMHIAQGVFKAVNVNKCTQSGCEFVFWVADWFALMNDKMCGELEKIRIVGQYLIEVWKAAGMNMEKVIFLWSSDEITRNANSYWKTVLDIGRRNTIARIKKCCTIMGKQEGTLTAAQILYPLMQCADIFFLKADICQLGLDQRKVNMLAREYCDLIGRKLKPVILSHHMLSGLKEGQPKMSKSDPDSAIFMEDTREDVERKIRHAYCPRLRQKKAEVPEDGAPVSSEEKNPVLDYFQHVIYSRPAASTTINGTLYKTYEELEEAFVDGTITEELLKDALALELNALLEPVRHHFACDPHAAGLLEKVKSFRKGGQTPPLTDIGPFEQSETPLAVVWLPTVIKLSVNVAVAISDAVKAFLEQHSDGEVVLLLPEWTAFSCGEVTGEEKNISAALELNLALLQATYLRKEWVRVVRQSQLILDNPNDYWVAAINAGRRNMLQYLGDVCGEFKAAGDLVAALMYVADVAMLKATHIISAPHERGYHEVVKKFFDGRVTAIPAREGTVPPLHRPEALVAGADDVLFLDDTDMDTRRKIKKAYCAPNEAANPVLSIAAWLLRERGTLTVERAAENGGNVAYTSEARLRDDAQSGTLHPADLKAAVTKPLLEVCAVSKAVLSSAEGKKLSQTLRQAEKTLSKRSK
The assay is described as follows: Trypanosoma cruzi tyrosyl tRNA synthetase (TcYRS) _High Tyrosine SOP. Note: in the data most compounds retested in dose-response had high values. In kind it is functional. The note with it: 30 µM.

Assay [8] deals with T4, Tyrosyl-tRNA synthetase, putative (Trypanosoma cruzi (strain CL Brener)). Put plainly: Trypanosoma cruzi tyrosyl tRNA synthetase (TcYRS) SOP. In kind it is functional. The note with it: 30 µM.
Assay [9] addresses Chromo domain-containing protein 1 (Saccharomyces cerevisiae (strain ATCC 204508 / S288c) (Baker's yeast)) (UniProt P32657). The assay is described as follows: ScCHD-1 Enzyme Inhibition Assay. Note: in the data most compounds retested in dose-response had high values. In kind it is functional. The conditions noted are these: 30 µM.

From ChEMBL document CHEMBL3988442, “University of Dundee, Small-Polar-MMV Screening Library” (2021) come the findings set out here.

Each structure is given as a SMILES string. For some of these results: Entries with a potency or affinity are not part of this list.

Sequence of Chromo domain-containing protein 1 (Saccharomyces cerevisiae (strain ATCC 204508 / S288c) (Baker's yeast)) (P32657 whole entry, the tested form may be a part): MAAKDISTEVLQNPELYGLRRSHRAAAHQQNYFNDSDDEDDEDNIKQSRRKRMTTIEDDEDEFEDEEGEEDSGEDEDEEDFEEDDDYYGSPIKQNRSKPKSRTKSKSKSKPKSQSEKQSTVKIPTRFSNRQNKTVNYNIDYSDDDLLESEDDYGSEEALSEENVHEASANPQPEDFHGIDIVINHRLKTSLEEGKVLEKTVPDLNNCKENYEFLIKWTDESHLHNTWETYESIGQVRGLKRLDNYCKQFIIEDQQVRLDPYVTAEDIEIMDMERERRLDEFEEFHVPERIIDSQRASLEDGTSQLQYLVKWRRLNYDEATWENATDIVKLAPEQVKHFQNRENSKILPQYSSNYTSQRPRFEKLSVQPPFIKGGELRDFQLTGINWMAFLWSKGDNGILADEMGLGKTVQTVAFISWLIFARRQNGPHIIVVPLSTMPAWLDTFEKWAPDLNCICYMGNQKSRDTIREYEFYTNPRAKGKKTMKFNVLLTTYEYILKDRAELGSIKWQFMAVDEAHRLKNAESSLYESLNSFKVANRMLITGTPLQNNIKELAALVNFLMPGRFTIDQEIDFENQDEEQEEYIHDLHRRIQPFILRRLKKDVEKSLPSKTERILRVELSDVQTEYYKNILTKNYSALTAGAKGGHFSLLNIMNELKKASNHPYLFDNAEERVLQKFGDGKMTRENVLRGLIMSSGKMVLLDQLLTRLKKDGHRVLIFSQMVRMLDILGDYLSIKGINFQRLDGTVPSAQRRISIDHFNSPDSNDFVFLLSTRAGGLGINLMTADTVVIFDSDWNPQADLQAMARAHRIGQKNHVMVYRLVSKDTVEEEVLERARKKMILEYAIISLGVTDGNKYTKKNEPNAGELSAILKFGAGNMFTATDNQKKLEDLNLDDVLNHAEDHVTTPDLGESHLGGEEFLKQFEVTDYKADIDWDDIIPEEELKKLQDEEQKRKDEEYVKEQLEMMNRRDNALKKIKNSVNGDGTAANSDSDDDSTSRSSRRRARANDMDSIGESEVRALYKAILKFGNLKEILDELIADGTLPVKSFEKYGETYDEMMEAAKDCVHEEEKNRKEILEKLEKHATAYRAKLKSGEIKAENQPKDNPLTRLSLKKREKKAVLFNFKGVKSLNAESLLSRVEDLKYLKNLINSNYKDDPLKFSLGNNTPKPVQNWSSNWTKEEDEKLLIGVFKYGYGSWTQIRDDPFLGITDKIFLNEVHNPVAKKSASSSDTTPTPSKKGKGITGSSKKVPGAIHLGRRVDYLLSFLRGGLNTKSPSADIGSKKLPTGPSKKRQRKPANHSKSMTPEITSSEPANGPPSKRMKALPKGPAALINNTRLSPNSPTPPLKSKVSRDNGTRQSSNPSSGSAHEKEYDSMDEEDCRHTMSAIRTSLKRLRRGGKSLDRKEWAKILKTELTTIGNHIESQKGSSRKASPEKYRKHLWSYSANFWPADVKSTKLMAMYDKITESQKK
Sequence of Protein translocase subunit SecA (Escherichia coli (strain K12)) (P10408 whole entry): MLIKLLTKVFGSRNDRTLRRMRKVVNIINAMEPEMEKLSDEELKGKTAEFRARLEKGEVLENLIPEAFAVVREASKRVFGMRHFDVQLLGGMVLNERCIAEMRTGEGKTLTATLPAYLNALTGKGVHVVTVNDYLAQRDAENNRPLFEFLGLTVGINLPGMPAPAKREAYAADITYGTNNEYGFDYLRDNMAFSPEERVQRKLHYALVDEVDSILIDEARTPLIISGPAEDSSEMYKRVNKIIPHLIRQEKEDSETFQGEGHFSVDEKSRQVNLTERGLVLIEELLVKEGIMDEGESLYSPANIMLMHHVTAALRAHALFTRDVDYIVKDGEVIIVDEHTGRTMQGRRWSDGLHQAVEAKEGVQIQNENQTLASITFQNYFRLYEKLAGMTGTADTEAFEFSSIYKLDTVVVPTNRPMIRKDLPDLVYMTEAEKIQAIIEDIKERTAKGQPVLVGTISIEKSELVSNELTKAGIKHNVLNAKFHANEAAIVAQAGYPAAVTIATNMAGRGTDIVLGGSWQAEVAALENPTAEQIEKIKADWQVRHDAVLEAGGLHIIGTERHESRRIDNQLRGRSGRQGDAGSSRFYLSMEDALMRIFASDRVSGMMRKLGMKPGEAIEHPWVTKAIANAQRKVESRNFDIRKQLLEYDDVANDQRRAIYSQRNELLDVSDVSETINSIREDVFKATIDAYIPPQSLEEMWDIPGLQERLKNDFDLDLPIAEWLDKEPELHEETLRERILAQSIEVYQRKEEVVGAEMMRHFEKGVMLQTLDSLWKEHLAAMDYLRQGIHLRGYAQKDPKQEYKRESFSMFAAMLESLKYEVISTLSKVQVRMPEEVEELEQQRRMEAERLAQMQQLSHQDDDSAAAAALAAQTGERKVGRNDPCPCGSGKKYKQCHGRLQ

As for `c1ccc(CN2CC[C@@H]3O[C@H](COCc4ccncc4)CC[C@@H]32)nc1`, the Percent Effect in assay [1] is -0.0418%; in [2], 10.7%; in assay [3], -4.7%; in [4], -5.18%; with Trypanosoma cruzi, -8.46%; in assay [5], 5.83%. Also, the Percent Effect in assay [6] is 9.07%; in the assay listed under Homo sapiens it was -4.23%; in assay [7], 4.25%; in [8] it was 8.97%; in [9], -2.83%.

As to `CC(C)N1CCC(Cc2cc(-c3cccc(C(=O)O)c3)ncn2)C1` (stereo unspecified), the Percent Effect in assay [1] was 1.6%; in assay [2], -9.46%; in assay [3], 7.52%; in assay [4], 4.36%; with Trypanosoma cruzi it was -1.78%; in assay [5] it was -0.232%. Also, the Percent Effect stood at 2.5% in assay [6]; 0.46% in the assay filed under Homo sapiens; 2.15% in assay [7]; 1.3% in assay [8]; 20.8% in [9].

As to `CN1CC(=O)N(c2ccccc2)CC12CCN(Cc1nccs1)C2` (stereo unspecified), the Percent Effect in [1] was 3.96%; in [2], 5.33%; in assay [3], 4.18%; in assay [4] it was -3.23%; in the assay on Trypanosoma cruzi, -6.95%; in assay [5] it was -56.1%. For the same molecule, the Percent Effect in [6] is 13%; in the assay listed under Homo sapiens it was -0.957%; in [7] it was 4.17%; in assay [8], 22.5%; in assay [9], -4.64%.

As for `O=C(N1CCCC1)N1CCN(CC2CC2)c2ncccc2C1`, the Percent Effect was -3.07% in assay [1]; 5.33% in assay [2]; 8.78% in [3]; -0.324% in [4]; -6.69% in the assay on Trypanosoma cruzi; 7.69% in [5]. For the same molecule, the Percent Effect is 21.8% in [6]; 10.6% in the assay filed under Homo sapiens; 4.25% in assay [7]; 1.28% in assay [8]; -4.2% in assay [9].

Consider `CC(C)c1nn(C)c(N(C)C)c1CNCC(O)c1ccccc1F` (stereo unspecified), for which the Percent Effect in [1] is -3.41%; in assay [2], 18.2%; in [3], -14.7%; in assay [4] it was 3.26%; with Trypanosoma cruzi it was 0.562%; in assay [5] it was -1.07%. Also, the Percent Effect is 4.39% in assay [6]; 10.4% in the assay listed under Homo sapiens; 6.8% in assay [7]; 7.32% in [8]; -8.47% in assay [9].

On to `O=C(C1=CCCC1)N1CCO[C@H]2[C@@H](Oc3ccccn3)CC[C@@H]21`, for which the Percent Effect in assay [1] is -2.61%; in [2], 13.3%; in assay [3], 4.5%; in assay [4], 0.0747%; in the assay on Trypanosoma cruzi it was 0.787%; in [5] it was 3.96%. Further, the Percent Effect was 9.96% in assay [6]; 9.01% in the assay listed under Homo sapiens; 7.45% in assay [7]; 16.7% in assay [8]; -3.61% in [9].

Regarding `COCCn1c2c(ccc1=O)CC(NS(C)(=O)=O)CC2` (stereo unspecified), the Percent Effect was -3.49% in [1]; 13.3% in assay [2]; -2.12% in assay [3]; -9.48% in [4]; -7.68% in the assay with Trypanosoma cruzi; -1.63% in assay [5]. Besides, the Percent Effect in assay [6] was -1.15%; in the assay filed under Homo sapiens, 10.7%; in [7] it was 0%; in assay [8] it was 3.85%; in assay [9] it was -4.29%.

As for `CCN(CC)CCNC(=O)c1cnc(C(C)(C)C)s1`, the Percent Effect was -3.73% in assay [1]; 0% in assay [2]; 2.58% in assay [3]; -11.2% in assay [4]; -3.64% with Trypanosoma cruzi; 2.88% in assay [5]. The Percent Effect was 8.21% in assay [6]; 0.408% in the assay listed under Homo sapiens; 0.493% in [7]; -6.17% in [8]; -0.603% in assay [9].

In the case of `COc1cccc(COCC(O)CN2CC(n3cccn3)C2)c1` (stereo unspecified), the Percent Effect in assay [1] is 0.892%; in [2], 21.1%; in [3], 5.98%; in assay [4], 1.34%; with Trypanosoma cruzi, 6.58%; in [5], -0.383%. Further, the Percent Effect in assay [6] is 10.4%; in the assay listed under Homo sapiens, -16.2%; in [7], 7.35%; in [8] it was 19.5%; in assay [9], -12.6%.

Regarding `COCC1CN(Cc2ccc(C)o2)Cc2nnn(CC3CC3)c21` (stereo unspecified), the Percent Effect in assay [1] is -3.94%; in assay [2], 2.6%; in [3] it was 4.37%; in [4] it was 2.36%; in the assay on Trypanosoma cruzi, -2.46%; in [5], 2.76%. Also, the Percent Effect in assay [6] is 0.832%; in the assay listed under Homo sapiens it was -1.19%; in [7] it was -2.15%; in assay [8], -1.24%; in assay [9] it was 5.36%.

As for `Cc1nc(-c2ccccc2)n(CC(=O)N(C(C)C)C(C)C)n1`, the Percent Effect in assay [1] was -0.812%; in assay [2] it was 18.9%; in assay [3], -12.1%; in assay [4], 5.09%; in the assay with Trypanosoma cruzi it was 3.68%; in assay [5], -9.62%. For the same molecule, the Percent Effect in assay [6] was 15.3%; in the assay listed under Homo sapiens, 14.6%; in [7], 9.36%; in assay [8] it was 23.5%; in assay [9], -8.42%.
